The values below come from PubChem BioAssay (EPA / NIEHS).

Records with an inconclusive call do not appear. Some compounds were tested as several samples or in several runs, with calls that do not always agree. Calls of active or inactive are those of the source. Rule for the calls, unless noted: active = hit-call score of the fitted dose curve at least 0.9, where 1 is the maximum; inconclusive = response in the unintended direction; inactive = score below 0.9.

Read-out in assay [1]: Intercellular Adhesion Molecule 1 (ICAM1), ICAM1 (gene 3383)
In words: BSK_3C_ICAM1: BioMAP Diversity Plus: 3C Assay for Intercellular Adhesion Molecule 1 (ICAM1) Biomarker Activity (AID 2283003; active = hit-call score of the fitted dose curve at least 0.9, where 1 is the maximum; inactive = score below 0.9). The conditions noted are these: primary human endothelial cells (HUVEC); actives raise or lower the signal. Summed up:
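Using DMSO as baseline, bidirectional curve fitting was applied to ICAM-1 ELISA signals from HUVEC in the 3C system, measured 24 h after compound addition.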

Assay [2] addresses human Retinoic Acid Receptor beta (RARb), RARB (gene 5915) (UniProt P10826). In words: ATG_RARb_TRANS: Attagene TRANS-FACTORIAL HepG2 Assay for human Retinoic Acid Receptor beta (AID 2283004). Put shortly:
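Transient transfection of HepG2 with multiple reporter units → chemical dosing, 24 h → total RNA isolation → RT with oligo(dT) → reporter-specific PCR, 6-FAM primer extension, HpaI digest → capillary electrophoresis. Positive direction vs DMSO control.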

Assay [3] can be described thus: BSK_3C_Proliferation: Cell Proliferation Assessment in the BioMAP Diversity Plus: 3C Assay (AID 2283006; active = hit-call score of the fitted dose curve at least 0.9, where 1 is the maximum; inactive = score below 0.9;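 for AC50: potency may reflect either rise or fall in cell number versus DMSO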). The note with it: primary human endothelial cells (HUVEC). Summed up:
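Measured here: sulforhodamine B (0.1%) staining of TCA-fixed sub-confluent umbilical vein endothelial cultures 48 h post-dosing, absorbance 560 nm. DMSO served as negative control and baseline; both signal gain and loss were modelled.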

In assay [4] the target is Peroxisome proliferator-activated receptor gamma (Homo sapiens) (UniProt P37231). The experiment in a line: ATG_PPARg_TRANS: Attagene TRANS-FACTORIAL HepG2 Assay for human Peroxisome Proliferator-activated Receptor-gamma (PPARg) (AID 2283007). Put shortly: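 After 24 h of chemical exposure, transfected HepG2 cells carrying PPARγ-Gal4 chimera reporter constructs are lysed for RNA. Reporter transcripts are measured by RT-PCR and capillary electrophoresis with fluorescent labelling, and gain of signal is fitted versus DMSO.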

Assay [5] concerns the target Nuclear receptor subfamily 1 group I member 2 (Homo sapiens) (UniProt O75469). In words: ATG_PXR_TRANS: Attagene TRANS-FACTORIAL HepG2 Assay for human Pregnane X Receptor (PXR) (AID 2283008). Put shortly: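 Transactivation by exogenous PXR–GAL4 fusion measured as reporter transcript induction after 24 h compound treatment of transfected human HepG2 cells. Read-out via RT-PCR and capillary electrophoresis of labelled fragments, fitted upward relative to DMSO.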

The target of assay [6] is human Retinoid X Receptor beta (RXRb), RXRB (gene 6257) (UniProt P28702). The experiment in a line: ATG_RXRb_TRANS: Attagene TRANS-FACTORIAL HepG2 Assay for human Retinoid X Receptor beta (RXRb) (AID 2283013). Summed up: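 After a 24 h incubation with test chemical, transfected HepG2 cells carrying NR-Gal4 fusions and GAL4-UAS reporter transcription units yield RNA whose reporter cDNA is FAM-labelled, HpaI-cut and sized by capillary electrophoresis; increases over DMSO are scored.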

In assay [7] the target is human Thyroid Receptor alpha (THRa1), THRA (gene 7067) (UniProt P10827). The experiment in a line: ATG_THRa1_TRANS: Attagene TRANS-FACTORIAL HepG2 Assay for human Thyroid Receptor alpha (THRa1) (AID 2283014). Summed up:
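Reporter transcript induction, read by capillary electrophoresis of 6-FAM-labelled RT-PCR products, reflects activity of a transfected THRa1-Gal4 fusion in HepG2 liver cells. Cells were dosed for 24 h; activity was fitted in the positive direction against DMSO.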

Read-out in assay [8]: E-selectin (Homo sapiens) (UniProt P16581)
In words: BSK_3C_Eselectin: BioMAP Diversity Plus: 3C Assay for Eselectin Biomarker Activity (AID 2283015; active = hit-call score of the fitted dose curve at least 0.9, where 1 is the maximum; inactive = score below 0.9;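 for outcome: cell surface E-selectin protein quantified by ELISA 24 h after dosing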). The note with it: primary human endothelial cells (HUVEC); actives raise or lower the signal. Put shortly: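 ELISA read-out of E-selectin on endothelial monolayers after 24 h chemical treatment. Human umbilical vein primary cells served as the system, with DMSO defining baseline activity for bidirectional fitting.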

Read-out in assay [9]: Interleukin-1 alpha (IL1a), IL1A (gene 3552)
The experiment in a line: BSK_BE3C_IL1a: BioMAP Diversity Plus: BE3C Assay for Interleukin-1 alpha (IL1a) Biomarker Activity (AID 2283016; active = hit-call score of the fitted dose curve at least 0.9, where 1 is the maximum; inactive = score below 0.9). The note with it: primary human bronchial epithelial cells; actives raise or lower the signal. Summed up: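 Measured in human lung primary bronchial epithelial cells: IL-1a by ELISA at 24 h after dosing, with bidirectional fitting against DMSO.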

Read-out in assay [10]: Monocyte Chemoattractant Protein-1 (MCP1), CCL2 (gene 6347)
The experiment in a line: BSK_3C_MCP1: BioMAP Diversity Plus: 3C Assay for Monocyte Chemoattractant Protein-1 (MCP1) Biomarker Activity (AID 2283017; active = hit-call score of the fitted dose curve at least 0.9, where 1 is the maximum; inactive = score below 0.9). The conditions noted are these: primary human endothelial cells (HUVEC); actives raise or lower the signal. Summed up:
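ELISA read-out of MCP-1 from human umbilical vein endothelial cell cultures harvested 24 h post-dosing. Gain or loss of signal was fitted relative to DMSO.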

Read-out in assay [11]: Monocyte Chemoattractant Protein-1 (MCP1), CCL2 (gene 6347)
In words: BSK_4H_MCP1: BioMAP Diversity Plus: 4H Assay for Monocyte Chemoattractant Protein-1 (MCP1) Biomarker Activity (AID 2283018; active = hit-call score of the fitted dose curve at least 0.9, where 1 is the maximum; inactive = score below 0.9). The note with it: primary human endothelial cells (HUVEC); actives raise or lower the signal. Summed up:
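Primary human umbilical vein endothelium is exposed to chemical for 24 h before MCP-1 is assayed by ELISA. Concentration-response fitted bidirectionally relative to DMSO.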

Read-out in assay [12]: Human Leukocyte Antigen - DR isotype (HLADR), HLA-DRA (gene 3122)
In words: BSK_3C_HLADR: BioMAP Diversity Plus: 3C Assay for Human Leukocyte Antigen - DR isotype (HLADR) Biomarker Activity (AID 2283019; active = hit-call score of the fitted dose curve at least 0.9, where 1 is the maximum; inactive = score below 0.9;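 for outcome: ELISA of cell-surface HLA-DR on HUVEC 24 h after dosing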). The conditions noted are these: primary human endothelial cells (HUVEC); actives raise or lower the signal. Put shortly:
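ELISA readout of surface HLA-DR on human umbilical vein endothelium, taken 24 h after chemical treatment. Gain- and loss-of-signal were both fitted relative to DMSO.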

Read-out in assay [13]: Monokine induced gamma interferon (MIG), CXCL9 (gene 4283)
In words: BSK_3C_MIG: BioMAP Diversity Plus: 3C Assay for Monokine induced gamma interferon (MIG) Biomarker Activity (AID 2283021; active = hit-call score of the fitted dose curve at least 0.9, where 1 is the maximum; inactive = score below 0.9;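 for AC50: MIG protein level measured by immunoassay in the treated endothelial cultures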). The note with it: primary human endothelial cells (HUVEC); actives raise or lower the signal. Put shortly: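 ELISA-measured MIG in dosed HUVEC 3C cultures at 24 h, analysed by bidirectional fitting with DMSO defining baseline activity.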

The target in assay [14] is human Peroxisome Proliferator-activated Receptor delta (PPARd), PPARD (gene 5467) (UniProt Q03181). The experiment in a line: ATG_PPARd_TRANS: Attagene TRANS-FACTORIAL HepG2 Assay for human Peroxisome Proliferator-activated Receptor delta (PPARd) (AID 2283002). Put shortly:
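Fluorescence from capillary electrophoresis of labelled RT-PCR reporter fragments gives the signal; DMSO sets baseline. Cells: HepG2 transiently carrying GAL4-UAS reporter units plus chimeric nuclear receptor-Gal4 proteins, exposed to chemicals for 24 h.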

Assay [15] has as its target Retinoic acid receptor alpha (Homo sapiens) (UniProt P10276). The experiment in a line: ATG_RARa_TRANS: Attagene TRANS-FACTORIAL HepG2 Assay for human Retinoic Acid Receptor alpha (RARa) (AID 2283005). Summed up: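 HepG2 transiently transfected with multiplex GAL4-UAS reporter units including a human RARa–GAL4 chimera; 24 h compound exposure. Reporter mRNA quantified by RT-PCR, 6-FAM labeling and capillary electrophoresis; gain of signal versus DMSO.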

The target in assay [16] is human RAR-related Orphan Receptor beta (RORb), RORB (gene 6096) (UniProt Q92753). The experiment in a line: ATG_RORb_TRANS: Attagene TRANS-FACTORIAL HepG2 Assay for human RAR-related Orphan Receptor beta (RORb) (AID 2283010). Put shortly:
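Multiplexed transcription-factor reporter assay: HepG2 cells transiently carrying NR-Gal4/GAL4-UAS constructs, 24 h treatment, mRNA quantified by RT-PCR plus capillary electrophoresis fluorescence; activity scored as induction over DMSO.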

Assay [17] has as its target Retinoic acid receptor RXR-alpha (Homo sapiens) (UniProt P19793). The experiment in a line: ATG_RXRa_TRANS: Attagene TRANS-FACTORIAL HepG2 Assay for human Retinoid X Receptor alpha (RXRa) (AID 2283012). Put shortly: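 Chimeric NR-GAL4 trans-activation in HepG2, 24 h treatment; reporter transcripts quantified by fluorescence on capillary electrophoresis, analysed for upward change from DMSO.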

Read-out in assay [18]: Interleukin-8 (IL8), CXCL8 (gene 3576)
In words: BSK_3C_IL8: BioMAP Diversity Plus: 3C Assay for Interleukin-8 (IL8) Biomarker Activity (AID 2283020; active = hit-call score of the fitted dose curve at least 0.9, where 1 is the maximum; inactive = score below 0.9). The note with it: primary human endothelial cells (HUVEC); actives raise or lower the signal. Put shortly: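 Using DMSO-treated wells as the baseline, bidirectional curve fitting was applied to ELISA-measured IL-8 from human umbilical vein endothelial cultures sampled 24 h after compound addition.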

Assay [19] has as its target human Vitamin D Receptor (VDR), VDR (gene 7421) (UniProt P11473). In words: ATG_VDR_TRANS: Attagene TRANS-FACTORIAL HepG2 Assay for human Vitamin D Receptor (VDR) (AID 2283022). Summed up: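 Steps: transfect HepG2 with GAL4-UAS-driven reporter constructs; dose compounds 24 h; isolate RNA, reverse-transcribe, PCR-amplify with 6-FAM-labelled primer extension and HpaI digestion; quantify fragments by capillary electrophoresis relative to DMSO.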

Assay [20] concerns the target human Peroxisome Proliferator-activated Receptor alpha (PPARa), PPARA (gene 5465) (UniProt Q07869). The experiment in a line: ATG_PPARa_TRANS: Attagene TRANS-FACTORIAL HepG2 Assay for human Peroxisome Proliferator-activated Receptor alpha (PPARa) (AID 2283001). Summed up: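 Transient HepG2 transfection, GAL4-UAS reporters, NR-Gal4 chimeras; 24 h compound exposure. Readout: reporter transcripts by RT-PCR, 6-FAM primer extension, HpaI digest, capillary electrophoresis. Positive direction vs DMSO baseline.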

Sequence of human Thyroid Receptor alpha (THRa1), THRA (gene 7067) (P10827 whole entry, looked up, the tested form may be a part): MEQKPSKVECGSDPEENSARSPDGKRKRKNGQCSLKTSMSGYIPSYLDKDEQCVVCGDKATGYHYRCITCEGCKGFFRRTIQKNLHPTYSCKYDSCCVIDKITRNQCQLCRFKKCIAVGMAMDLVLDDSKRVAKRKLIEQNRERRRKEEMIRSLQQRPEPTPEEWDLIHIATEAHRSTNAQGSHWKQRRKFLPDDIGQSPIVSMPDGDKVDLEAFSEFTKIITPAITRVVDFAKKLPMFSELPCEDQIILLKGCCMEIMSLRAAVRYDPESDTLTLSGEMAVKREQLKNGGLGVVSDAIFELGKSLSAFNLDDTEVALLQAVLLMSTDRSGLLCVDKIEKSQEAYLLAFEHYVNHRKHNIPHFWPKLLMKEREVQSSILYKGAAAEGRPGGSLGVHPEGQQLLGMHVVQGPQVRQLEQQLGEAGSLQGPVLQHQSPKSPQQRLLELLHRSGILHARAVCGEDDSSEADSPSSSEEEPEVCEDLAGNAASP
Sequence of human RAR-related Orphan Receptor beta (RORb), RORB (gene 6096) (Q92753 whole entry, looked up, the tested form may be a part): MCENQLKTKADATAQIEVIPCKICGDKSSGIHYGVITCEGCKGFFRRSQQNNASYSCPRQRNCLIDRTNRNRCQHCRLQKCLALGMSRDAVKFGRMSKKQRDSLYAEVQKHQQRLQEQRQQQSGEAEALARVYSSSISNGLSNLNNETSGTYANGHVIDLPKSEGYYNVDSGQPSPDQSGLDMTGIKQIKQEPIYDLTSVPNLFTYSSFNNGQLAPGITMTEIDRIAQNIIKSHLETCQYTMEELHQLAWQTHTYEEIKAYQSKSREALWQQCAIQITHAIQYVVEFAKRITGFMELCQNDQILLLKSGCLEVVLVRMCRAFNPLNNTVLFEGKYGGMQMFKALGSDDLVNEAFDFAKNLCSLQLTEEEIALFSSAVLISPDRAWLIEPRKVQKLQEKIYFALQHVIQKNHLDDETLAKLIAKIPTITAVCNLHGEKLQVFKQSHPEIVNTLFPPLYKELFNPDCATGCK
Sequence of human Retinoid X Receptor beta (RXRb), RXRB (gene 6257) (P28702 whole entry, looked up, the tested form may be a part): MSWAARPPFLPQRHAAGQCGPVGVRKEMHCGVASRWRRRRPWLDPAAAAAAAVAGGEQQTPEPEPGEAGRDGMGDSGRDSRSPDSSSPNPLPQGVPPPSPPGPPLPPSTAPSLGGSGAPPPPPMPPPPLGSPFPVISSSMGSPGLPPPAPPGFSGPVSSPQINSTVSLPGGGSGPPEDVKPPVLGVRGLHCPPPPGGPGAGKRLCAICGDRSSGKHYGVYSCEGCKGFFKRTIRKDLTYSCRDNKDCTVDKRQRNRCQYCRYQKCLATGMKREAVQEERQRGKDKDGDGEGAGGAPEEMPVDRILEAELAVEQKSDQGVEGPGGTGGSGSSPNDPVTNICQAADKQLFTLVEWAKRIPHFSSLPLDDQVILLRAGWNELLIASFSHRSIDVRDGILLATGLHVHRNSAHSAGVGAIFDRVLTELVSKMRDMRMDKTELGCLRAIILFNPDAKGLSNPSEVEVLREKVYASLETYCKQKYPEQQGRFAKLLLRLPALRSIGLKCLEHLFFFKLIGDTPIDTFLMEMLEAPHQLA
Sequence of Retinoic acid receptor alpha (Homo sapiens) (P10276 whole entry, looked up, the tested form may be a part): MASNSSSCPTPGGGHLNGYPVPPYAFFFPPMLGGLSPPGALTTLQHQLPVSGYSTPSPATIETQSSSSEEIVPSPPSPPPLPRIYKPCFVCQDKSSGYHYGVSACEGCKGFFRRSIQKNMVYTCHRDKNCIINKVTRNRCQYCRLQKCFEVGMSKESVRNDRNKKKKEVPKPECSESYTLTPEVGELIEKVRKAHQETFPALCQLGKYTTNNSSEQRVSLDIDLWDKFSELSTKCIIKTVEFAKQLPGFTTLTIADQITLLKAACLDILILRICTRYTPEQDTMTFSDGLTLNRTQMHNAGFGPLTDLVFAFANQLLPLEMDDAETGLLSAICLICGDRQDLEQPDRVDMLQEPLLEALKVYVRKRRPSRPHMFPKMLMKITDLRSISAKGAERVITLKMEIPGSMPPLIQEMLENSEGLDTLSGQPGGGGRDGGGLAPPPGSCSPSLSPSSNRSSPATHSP
Sequence of human Vitamin D Receptor (VDR), VDR (gene 7421) (P11473 whole entry, looked up, the tested form may be a part): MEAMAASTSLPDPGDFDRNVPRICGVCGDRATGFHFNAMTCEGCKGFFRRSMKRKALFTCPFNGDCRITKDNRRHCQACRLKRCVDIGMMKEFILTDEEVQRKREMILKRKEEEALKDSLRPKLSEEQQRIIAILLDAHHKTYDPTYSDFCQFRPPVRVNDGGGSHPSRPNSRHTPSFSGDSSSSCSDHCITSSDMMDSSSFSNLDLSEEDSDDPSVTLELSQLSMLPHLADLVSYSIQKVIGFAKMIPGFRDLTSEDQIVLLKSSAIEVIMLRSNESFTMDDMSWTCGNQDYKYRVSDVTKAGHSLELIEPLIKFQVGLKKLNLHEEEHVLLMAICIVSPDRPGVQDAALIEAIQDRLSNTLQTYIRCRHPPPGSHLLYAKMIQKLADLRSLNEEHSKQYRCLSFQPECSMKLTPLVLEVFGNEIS
Sequence of E-selectin (Homo sapiens) (P16581 whole entry, looked up): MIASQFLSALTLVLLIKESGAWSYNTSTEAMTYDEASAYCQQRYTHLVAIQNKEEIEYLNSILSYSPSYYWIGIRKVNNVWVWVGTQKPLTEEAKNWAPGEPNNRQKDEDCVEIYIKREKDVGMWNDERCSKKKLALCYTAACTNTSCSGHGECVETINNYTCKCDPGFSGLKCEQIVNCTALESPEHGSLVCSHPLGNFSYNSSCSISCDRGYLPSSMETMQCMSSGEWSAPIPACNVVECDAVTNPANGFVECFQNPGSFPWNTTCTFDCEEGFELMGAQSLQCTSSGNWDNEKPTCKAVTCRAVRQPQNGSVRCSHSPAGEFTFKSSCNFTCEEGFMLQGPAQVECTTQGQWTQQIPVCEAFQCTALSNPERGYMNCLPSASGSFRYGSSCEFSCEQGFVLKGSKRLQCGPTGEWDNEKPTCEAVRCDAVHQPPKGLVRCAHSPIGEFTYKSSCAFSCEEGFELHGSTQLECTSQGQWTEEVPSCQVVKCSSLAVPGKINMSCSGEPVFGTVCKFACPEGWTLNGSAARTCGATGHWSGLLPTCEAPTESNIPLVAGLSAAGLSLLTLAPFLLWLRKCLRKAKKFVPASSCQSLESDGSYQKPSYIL
Sequence of Nuclear receptor subfamily 1 group I member 2 (Homo sapiens) (O75469 whole entry, looked up, the tested form may be a part): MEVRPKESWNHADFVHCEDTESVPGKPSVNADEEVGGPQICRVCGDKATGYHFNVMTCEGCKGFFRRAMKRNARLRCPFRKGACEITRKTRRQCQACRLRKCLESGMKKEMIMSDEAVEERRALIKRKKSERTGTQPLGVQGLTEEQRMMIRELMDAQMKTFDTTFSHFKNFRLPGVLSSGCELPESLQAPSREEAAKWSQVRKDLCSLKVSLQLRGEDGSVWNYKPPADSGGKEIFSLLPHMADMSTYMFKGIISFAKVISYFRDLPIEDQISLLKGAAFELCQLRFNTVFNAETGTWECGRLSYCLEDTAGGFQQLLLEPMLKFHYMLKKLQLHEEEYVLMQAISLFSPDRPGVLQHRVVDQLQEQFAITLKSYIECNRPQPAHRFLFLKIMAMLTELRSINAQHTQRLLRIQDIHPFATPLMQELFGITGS
Sequence of human Retinoic Acid Receptor beta (RARb), RARB (gene 5915) (P10826 whole entry, looked up): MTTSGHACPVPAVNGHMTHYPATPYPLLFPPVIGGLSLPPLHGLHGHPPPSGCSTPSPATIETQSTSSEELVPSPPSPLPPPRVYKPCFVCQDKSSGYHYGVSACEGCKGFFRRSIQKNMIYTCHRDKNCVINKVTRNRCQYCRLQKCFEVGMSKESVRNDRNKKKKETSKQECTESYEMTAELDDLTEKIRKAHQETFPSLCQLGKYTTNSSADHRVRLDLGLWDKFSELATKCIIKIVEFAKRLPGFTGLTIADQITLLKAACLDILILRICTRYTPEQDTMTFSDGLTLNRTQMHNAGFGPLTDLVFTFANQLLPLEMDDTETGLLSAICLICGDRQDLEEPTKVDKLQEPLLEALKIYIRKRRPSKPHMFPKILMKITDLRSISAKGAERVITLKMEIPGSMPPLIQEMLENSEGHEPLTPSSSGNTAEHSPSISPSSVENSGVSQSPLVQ
Sequence of human Peroxisome Proliferator-activated Receptor delta (PPARd), PPARD (gene 5467) (Q03181 whole entry, looked up, the tested form may be a part): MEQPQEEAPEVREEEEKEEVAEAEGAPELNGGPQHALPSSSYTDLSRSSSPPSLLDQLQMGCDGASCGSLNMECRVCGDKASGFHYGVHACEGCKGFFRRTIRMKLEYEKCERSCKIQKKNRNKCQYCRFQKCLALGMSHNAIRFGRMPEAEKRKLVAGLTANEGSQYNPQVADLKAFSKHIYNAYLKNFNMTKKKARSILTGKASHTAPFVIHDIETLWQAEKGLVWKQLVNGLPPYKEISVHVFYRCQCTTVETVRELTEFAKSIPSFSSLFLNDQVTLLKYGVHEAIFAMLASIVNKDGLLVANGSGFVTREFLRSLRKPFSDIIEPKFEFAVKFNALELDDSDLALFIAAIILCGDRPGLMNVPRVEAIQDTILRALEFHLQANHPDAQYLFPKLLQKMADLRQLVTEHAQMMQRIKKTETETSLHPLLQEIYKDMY
Sequence of human Peroxisome Proliferator-activated Receptor alpha (PPARa), PPARA (gene 5465) (Q07869 whole entry, looked up, the tested form may be a part): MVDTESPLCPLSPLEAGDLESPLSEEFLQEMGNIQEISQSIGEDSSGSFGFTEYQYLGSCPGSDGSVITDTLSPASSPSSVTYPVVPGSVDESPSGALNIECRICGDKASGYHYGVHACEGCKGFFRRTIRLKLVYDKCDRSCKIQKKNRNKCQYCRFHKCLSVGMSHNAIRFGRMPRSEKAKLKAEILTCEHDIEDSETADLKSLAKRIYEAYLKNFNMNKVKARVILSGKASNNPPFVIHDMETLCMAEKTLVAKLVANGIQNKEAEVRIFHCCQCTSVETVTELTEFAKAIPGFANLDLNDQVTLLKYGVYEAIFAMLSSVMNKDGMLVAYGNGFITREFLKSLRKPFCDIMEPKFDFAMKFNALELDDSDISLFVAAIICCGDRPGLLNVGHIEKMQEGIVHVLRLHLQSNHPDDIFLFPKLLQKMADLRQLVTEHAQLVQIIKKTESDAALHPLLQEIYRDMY

`Cc1cc2c(cc1C(F)(F)F)N(C(=O)Nc1ccc(Oc3cccnc3C)nc1)CC2`: the outcome in assay [1], in assay [2], in assay [4], in assay [5], in assay [6] and in assay [7] was inactive. For the same compound, the outcome in assay [8], in assay [9], in [10], in [11] and in assay [13] was inactive. For the same compound, the AC50 in [3] was 9.22 µM (active); in assay [12], 18.4 µM (active).
Take `CCCCCCCC[Si](OCC)(OCC)OCC`: the result in assay [14], in assay [1], in assay [2], in assay [15], in [4] and in assay [16] was inactive. Besides, the outcome in assay [17], in assay [6], in [7], in [9] and in assay [19] was inactive. Also, the AC50 is 18.4 µM (active) in assay [3]; 26.8 µM (active) in assay [6]; 17.5 µM (active) in [8]; 31.2 µM (active) in [10]; 29.5 µM (active) in assay [11]; 23.3 µM (active) in [12]. Moreover, the AC50 in assay [18] was 30 µM (active).
As for `CN(C[C@@H](CC[N+]12CCC(C3CCCCC3)(CC1)CC2)c1ccc(Cl)c(Cl)c1)C(=O)c1cc(C(F)(F)F)cc(C(F)(F)F)c1`, the call in assay [20], in assay [5], in [16], in assay [17], in assay [6] and in assay [7] was inactive. In assay [19], the compound was called inactive. The half-maximal activity concentration (AC50) in assay [1] is 39 µM (active); in assay [3], 12.9 µM (active); in assay [8] it was 27.5 µM (active); in [9] it was 27.6 µM (active); in [10] it was 21.1 µM (active); in assay [11], 27.2 µM (active). The AC50 in assay [12] was 14.6 µM (active).
As to `CC1(C)NC(=O)N(c2ccc([N+](=O)[O-])c(C(F)(F)F)c2)C1=O`, the compound was called inactive in assay [20], in assay [1], in [3], in [4], in [17] and in [6]. The compound was called inactive in assay [7], in assay [8], in assay [9], in [10], in [11] and in [12]. The result in assay [18] and in assay [19] was inactive.
`Cc1ccc2oc(CN(Cc3ccccc3)C(=O)Nc3c(F)cc(F)cc3F)c(-c3ccc(Cl)cc3)c2c1`: the outcome in assay [1], in [15], in [4], in assay [17], in assay [6] and in assay [7] was inactive. The result in [8], in [9], in assay [10], in [11], in assay [13] and in assay [19] was inactive. Also, the AC50 was 7.43 µM (active) in assay [3] and 1.24 µM (active) in assay [5].
As for `O=C(O)c1ccccc1-n1cc(C(=O)O)c(=O)c2cc(Nc3c(F)cc(F)cc3Cl)c(Cl)cc21`, the result in assay [1], in assay [2], in assay [15], in [3], in [5] and in assay [16] was inactive. The compound was called inactive in assay [7], in assay [8], in assay [9], in assay [10], in assay [11] and in assay [12]. Also, the outcome in assay [13] was inactive.
For `CC/C(=C(/CC)c1ccc(O)cc1)c1ccc(O)cc1`, the AC50 is 32.8 µM (active) in assay [1]; 20 µM (active) in assay [3]; 6.68 µM (active) [middle of 4 runs] in assay [6]; 31.5 µM (active) in assay [8]; 29.9 µM (active) in [9]; 31 µM (active) in assay [10]. Further, the AC50 is 15.9 µM (active) in assay [11], 27.7 µM (active) in assay [12], 32.6 µM (active) in [18] and 35.8 µM (active) in [13]. Also, the call in [2], in assay [16], in [17], in assay [6] and in assay [19] was inactive.
